SMILES strings stand for the structures. Among all 16,000 compounds or so, about 2,600 (16%) were called active. Another 20% or so got no clear call; they are omitted. Calls come from the whole dose curve; as a rule, active = well fitted curve in the direction sought with a large enough effect; inconclusive = small, poorly fitted or top-dose-only effect, or effect the other way; inactive = no such curve, though single readings can be large or run the other way. Only a sample is shown.
% is set by controls: 0 for no effect and ±100 for the full control effect.

Chain of Cytochrome P450 2D6 (Homo sapiens) (P10635 whole entry, looked up): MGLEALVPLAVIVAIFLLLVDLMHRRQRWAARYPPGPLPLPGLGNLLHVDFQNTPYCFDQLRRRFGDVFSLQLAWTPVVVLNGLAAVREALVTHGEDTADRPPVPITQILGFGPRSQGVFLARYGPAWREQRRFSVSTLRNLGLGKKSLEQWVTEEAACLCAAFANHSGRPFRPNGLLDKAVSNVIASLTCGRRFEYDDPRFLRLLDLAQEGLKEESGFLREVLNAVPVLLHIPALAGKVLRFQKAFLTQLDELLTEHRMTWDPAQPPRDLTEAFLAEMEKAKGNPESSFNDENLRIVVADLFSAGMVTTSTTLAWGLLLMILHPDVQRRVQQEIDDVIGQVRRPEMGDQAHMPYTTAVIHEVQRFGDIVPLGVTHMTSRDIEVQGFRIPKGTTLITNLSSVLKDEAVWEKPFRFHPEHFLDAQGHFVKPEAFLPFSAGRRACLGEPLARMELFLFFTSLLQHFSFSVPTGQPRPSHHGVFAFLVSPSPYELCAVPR

This assay addresses Cytochrome P450 2D6 (Homo sapiens) (UniProt P10635). In words: Cytochrome panel assay with activity outcomes. Particulars: recombinant CYP, pro-luciferin dealkylation, luminescence, p450-cyp2d6; series mostly up to 57.1 µM; activity, negative = inhibition: at the top concentration.
Take `COC(=O)N1CC(=O)N(OC)C1c1ccc(Cl)cc1Cl` (configuration not stated): the “activity, negative = inhibition” value is 3.25% (inactive).
Same read-out and setting: next, `CC(C)CCN1C(=O)c2ccc(-c3nc4ccccc4c(=O)o3)cc2C1=O`: 16.9% (inactive).
As for `CCSC[C@@H](N)C(=O)O`, the activity, negative = inhibition is -5.75% [at 11.4 µM] (inactive).
As for `Cc1noc(NS(=O)(=O)c2ccc(NC(=O)c3ccc(Br)o3)cc2)c1C`, the “activity, negative = inhibition” value is 0.162% (inactive).
Regarding `COc1ccc(O[C@H]2C=C[C@@H](c3ccccc3)O[C@H]2CO/N=C\C[C@@H]2C=C[C@H](OC(C)=O)[C@H](COC(C)=O)O2)cc1`, the activity, negative = inhibition was -5.75% [at 11.4 µM] (inactive).
Still for that read-out and setting: the result for `O=C(Nc1cccnc1)C1COc2ccccc2O1` (configuration not stated) reads -8.2% (inactive); that for `O=C(Nc1ccccc1)N1CC2(CCN(C(=O)c3ccco3)CC2)C1`, 14% (inactive).
Same read-out and setting: next, `COCC(=O)N(C)c1nnc(-c2ccc([N+](=O)[O-])cc2)s1`: 6.42% (inactive).
Same read-out and setting: next, `C#CCCCO/N=C1/C[C@@H](O)[C@@H](O)[C@@H]2[C@H]3C(=O)N(c4ccc(F)cc4F)C(=O)[C@@H]3CC[C@@H]12`: 8.28% [at 11.4 µM] (inactive).
With `CCc1nnc2sc(-c3ccc(NC(=O)c4ccco4)cc3)nn12`, the “activity, negative = inhibition” value was -18.1% (inactive).
On the same count and under the same terms, the result for `CCCn1c(-c2ccccc2)nc2c(=O)n(C)c(=O)[nH]c21` reads 19.4% (inactive); that for `Cc1ccc(CNC(=O)C2CCCN2C(=O)NCc2ccccc2)cc1` (configuration not stated), -6.14% (inactive).
As for `CCOc1c(Cl)cc(C(=O)Nc2ccccc2-c2ccccc2)cc1Cl`, the AC50 was 0.0126 µM (active).
On the same count and under the same terms, next, `Cc1ccc(CNCC(O)(c2ccc(F)cc2)c2ccc(F)cc2)cc1`: 1 µM (active).
In the case of `COc1ccc(-n2c(=O)c(-c3cccs3)nc3cnc(Oc4ccccc4)nc32)cc1`, the “activity, negative = inhibition” value is -0.534% (inactive).
On the same count and under the same terms, the result for `COc1ccc(Oc2ncc3nc(-c4cccs4)c(=O)n(-c4ccccc4)c3n2)cc1` reads 0.931% (inactive).
On to `Cc1cc(C(=O)N[C@H](c2ccccc2)[C@@]2(C)C[C@@H]2[C@@H](C)C(=O)Nc2ccc3ccccc3c2)n(C)n1`, for which the AC50 is 0.0398 µM (active).
In the case of `Cc1ccc(C2CC2C(=O)NN)cc1` (configuration not stated), the AC50 result was “inactive”.
On to `Oc1c(Br)cc(Br)cc1CN(Cc1cc(Br)cc(Br)c1O)C1CCCCC1`, for which the AC50 was 0.251 µM (active).
As for `O=C1NC(=O)C(c2ccccc2)(c2ccccc2)N1`, the “activity, negative = inhibition” value was 3.16% (inactive).
As for `CS(=O)(=O)N1CCC2(CC1)CN(C(=O)Nc1cccc(C#N)c1)C2`, the “activity, negative = inhibition” value is -5.12% (inactive).
As to `CCCCC(=O)NC(Nc1cc(C)ccn1)(C(=O)OCC)C(F)(F)F` (configuration not stated), the “activity, negative = inhibition” value is -6.47% (inactive).
Regarding `COc1ccccc1CNC(=O)CSc1nc2nc(C)cc(C)n2n1`, the AC50 was 15.8 µM (active).
As to `CN(Cc1ccco1)c1ncnc2ccc(-c3ccccc3Cl)cc12`, the AC50 was 7.94 µM (active).
Turning to `CC(=O)NCCNc1nc(-c2ccccc2C)nc2ccccc12`, the AC50 is 5.01 µM (active).
On to `CN(C)c1cc(-c2cccc(NS(C)(=O)=O)c2)ncn1`, for which the “activity, negative = inhibition” value is -1.1% (inactive).
For the molecule `Cc1ccc(Nc2nc(-c3c(C)nc4ncccn34)cs2)cc1`, the AC50 is 12.6 µM (active).
On to `CCCCCn1c(CN2CCN(c3cc(Cl)ccc3C)CC2)nc2c1c(=O)[nH]c(=O)n2C`, for which the concentration at half-maximal activity (AC50) is 8.91 µM (active).
As for `COCCOC(=O)C1=C(C)NC(=O)N(C(C)=O)C1c1ccc(Cl)cc1` (configuration not stated), the “activity, negative = inhibition” value is 1.76% (inactive).
Consider `CC(=O)N[C@H](c1ccccc1)[C@@]1(C)C[C@@H]1[C@@H](C)C(=O)Nc1ccc2ccccc2c1`, for which the AC50 is 2 µM (active).
Regarding `CCCC[C@@H]1C[C@H]1C(NC(=O)c1ccccc1)c1ccccc1C(F)(F)F` (some centres not stated), the “activity, negative = inhibition” value is 11.1% (inactive).
As to `COc1ccc(NC(=O)C(F)(F)F)cc1OC`, the “activity, negative = inhibition” value was 3.91% (inactive).
On to `CCCOc1ccccc1C1CC(=O)NC(C)=C1C(=O)OCC(C)C` (configuration not stated), for which the “activity, negative = inhibition” value is 34.2% (inactive).
Consider `Nc1nc(SCc2ccc([N+](=O)[O-])cc2)c2ncn([C@@H]3O[C@@H](CO)[C@@H](O)[C@H]3O)c2n1`, for which the “activity, negative = inhibition” value is -4.44% (inactive).
`Cc1n[nH]c(C)c1N=Nc1cc(Cl)ccc1Cl`: the “activity, negative = inhibition” value is -10.6% (inactive).
For `Cc1ccc(NC(=O)c2cccc(N(C)C)c2)cc1NC(=O)c1ccc(O)cc1`, the “activity, negative = inhibition” value is -8.94% (inactive).
Take `CCCCN(C)Cc1c(C)[nH]c2ccc(Cl)cc2c1=O`: the AC50 was 3.16 µM (active).
Turning to `Cc1cc(N2CCN(C)CC2)n2nc(-c3ccc(Cl)cc3)nc2n1`, the activity, negative = inhibition was 15% [at 11.4 µM] (inactive).
`Cc1cccc(-n2ncc3c(Nc4c(C)n(C)n(-c5ccccc5)c4=O)ncnc32)c1`: the “activity, negative = inhibition” value is 3.47% (inactive).
On the same count and under the same terms, next, `C[N@+]1(CCC(=O)c2ccccc2)CC[C@H]2CC[C@H](C2)C1`: 10.5% [at 11.4 µM] (inactive); `CC(C)COCC1CC2(CC(C)(c3csc(N)n3)OC2=O)C(=O)O1` (configuration not stated): -21.1% (inactive); `O=c1c(-c2cccs2)nc2cnc(N3CCNCC3)nc2n1Cc1cccs1`: 0.531% (inactive).
The same measure, in the same setting: next, `O=C(CSCc1ccccc1Cl)NN1C(=O)c2ccccc2C1=O`: -17.7% (inactive); `Cc1ccc(S(=O)(=O)O/N=C2/CCCc3occc32)cc1`: -14.7% (inactive).
For `O=S(=O)(C[C@H](O)C(Cl)(Cl)Cl)NNc1ccccc1`, the “activity, negative = inhibition” value was 17.4% [at 11.4 µM] (inactive).
Regarding `COc1ccc(NC(=O)c2cc(C(C)C)on2)cc1OC`, the “activity, negative = inhibition” value was -22.8% (inactive).
For `O=S(=O)(Nc1ccc(Cc2ccncc2)cc1)c1cccs1`, the AC50 was 0.355 µM (active).

The term AC50 denotes the concentration giving half of the maximal activity seen.

(Values after PubChem BioAssay AID1851 (National Center for Advancing Translational Sciences (NCATS), 2009).)
